This note sets out measurements from PubChem BioAssay AID2328 (The Scripps Research Institute Molecular Screening Center, 2010).

The term inhibition denotes the change of the read-out against control, counted positive when it falls.

Each structure is given as a SMILES string. This is one part of the list. Unmarked numbers belong to inactive results.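 How the source made its calls: active means mean inhibition over triplicates above a set limit taken from the primary EBNA-1 screen (cut at about 37% in these data); inactive means the rest.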

For this test, the target named is Lytic switch protein BZLF1 (Epstein-Barr virus (strain B95-8)) (UniProt P03206). The test can be described thus: blockers of Zta binding to ZRE DNA – biochemical, fluorescence polarization, triplicate, counter-screen for EBNA-1 inhibitor project (AID 2328).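 Further: purified full length Zta protein with Cy5 labeled ZRE DNA probe; 0% = Zta with DMSO and 100% = wells lacking Zta protein; inhibitors lower polarization by freeing the labeled DNA probe.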 The conditions noted are these: Cy5 fluorescence polarization, at 11.1 µM, stronger effect = higher value.
Lytic switch protein BZLF1 (Epstein-Barr virus (strain B95-8)), sequence (P03206 whole entry, looked up): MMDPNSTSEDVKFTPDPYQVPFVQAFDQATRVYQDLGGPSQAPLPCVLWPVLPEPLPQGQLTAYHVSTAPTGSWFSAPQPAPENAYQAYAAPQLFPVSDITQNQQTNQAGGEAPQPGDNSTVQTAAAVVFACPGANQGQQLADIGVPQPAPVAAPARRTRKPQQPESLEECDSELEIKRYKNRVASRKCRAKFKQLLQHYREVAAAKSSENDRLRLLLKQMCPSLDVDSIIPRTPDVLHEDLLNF
As for `COC(=O)C1=CN(Cc2ccc(OC)cc2)C=C(C(=O)OC)C1c1ccc(O)c(OC)c1`, the inhibition is -0.26%. To `O=C(Nc1ccc2ccccc2c1)Nc1ccc2snnc2c1` belongs 1.17%; to `O=C(CCCn1c(SCC(=O)c2ccc(F)cc2)nc2ccccc2c1=O)NCc1ccco1`, 10.2%; to `N#Cc1nc(N)nc(N(c2ccccc2)c2ccccc2)n1`, -3.66%. For `COc1ccc(-c2nonc2NC(=O)c2oc3ccc(F)cc3c2C)cc1OC`, the inhibition is -0.1%. The value for `CCC(=O)Nc1ccc(C(=O)Nc2ccc3c(c2)C(=O)N(CC2CCCO2)C3=O)cc1` (configuration not stated) was -3.33%; that for `CCOc1cccc(NC(=O)Cn2nc(-c3ccc4c(c3)OCCO4)ccc2=O)c1` was -0.94%.
